Screens (PubChem BioAssay)
Only some compounds are listed: those with a hit (about 19% of all), similar ones and a draw of the others.
TDP1 cell noCPT = qHTS for Inhibitors of human tyrosyl-DNA phosphodiesterase 1 (TDP1): qHTS in cells in absence of CPT; DT40 Tdp1-/- hTDP1 cells, no CPT, ATP luminescence, 48 h; 420,000 compounds, 15% hits; Potency, µM (series often up to 46.2 µM), most hits filed as inhibitors; further: nearly all actives have a fitted effect of over 55% in size
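Chicken DT40 Tdp1-/- cells complemented with human TDP1, screened without camptothecin (DMSO vehicle only), 400 cells/well. Compounds pin-transferred, cells incubated at 37 °C for at least 48 hr. Growth read as ATP-dependent luminescence (CellTiter-Glo, 30 min at RT).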
MCF10A rereplic = A quantitative high throughput screen for small molecules that induce DNA re-replication in MCF 10a normal breast cells. MCF 10A DNA re-replication, Hoechst nuclear intensity, 48 h. Potency, µM (top dose mostly 46.1 µM), most hits filed as activators. 350,000 compounds, 2.9% hits. AID 624296, 2012; further: nearly all actives have a fitted effect of over 50% in size
SW480 rerep = A quantitative high throughput screen for small molecules that induce DNA re-replication in SW480 colon adenocarcinoma cells. SW480 DNA re-replication, Hoechst DNA content imaging, 48 h. Potency, µM (series often up to 46.1 µM), actives largely listed as activators. 340,000 compounds, 1.8% hits; further: nearly all actives have a fitted effect of over 55% in size
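First, 250 cells per well were seeded. Next, compound or vehicle (23 nL) was pinned in, plates sat 48 hr at 37 C. Finally Hoechst was added for 40 min before fluorescence scanning.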
TDP1 cell CPT = qHTS for Inhibitors of human tyrosyl-DNA phosphodiesterase 1 (TDP1): qHTS in cells in presence of CPT; chicken DT40 Tdp1-/-;hTDP1 cells + 20 nM CPT, ATP luminescence, 48 h; Potency, µM (titrated, usually from 46.2 µM), usual class: inhibitors; 420,000 compounds, 12% hits; further: nearly all actives have a fitted effect of over 55% in size
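Cell growth measured by CellTiter-Glo luminescence after a minimum 48 h, 37 C compound exposure with 20 nM CPT in Tdp1-knockout DT40 cells stably expressing hTDP1, seeded 400/well; qHTS titration format.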
Chronic BCR inh = qHTS Assay to Find Inhibitors of Chronic Active B-Cell Receptor Signaling; AID 493014, 2011; Potency, µM (top dose mostly 46.1 µM), hits mostly inhibitors; 340,000 compounds, 0.05% hits; ABC-DLBCL IkBa-CBG/CBR reporter, luminescence ratio, 4 h; active means well fitted inhibition curve with a large enough effect in the signal ratio, with a control signal flat, not every such curve was filed as active; inconclusive means small, poorly fitted or top-dose-only effect, or effect the other way, or a change in a side signal; the % refers to the signal ratio
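Doxycycline induced both beetle luciferases in TMD8 lymphoma cells; IKK-driven degradation limits the IkappaBalpha-fused green signal, while red luminescence normalises for cell number and nonspecific effects. Compounds tested up to 46 uM, 4 hrs.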
IL1B secr inh = qHTS for Inhibitors of Inflammasome Signaling: IL-1-beta AlphaLISA Primary Screen. THP-1 LPS/ATP IL-1B secretion, AlphaLISA, 16 h; stronger effect = lower value. activity change, % at 57.5 µM. 360,000 compounds, 4.7% hits. AID 743279, 2014; in the data active means activity change below about -50%; inconclusive means mostly about -30% to -49%
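THP-1 cells pretreated 1 hr with compounds (up to 57.5 uM final), then stimulated with LPS (250 ng/mL final) plus ATP (1.25 mM final); secreted IL-1B measured by AlphaLISA after 16 hr, decreased signal indicating inhibition.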
Numbers stand for hits; [ ] = another dose, or the depositor's remark. Unless noted, the call rests on the fitted dose curve; in most records, active means well fitted curve in the direction sought with a large enough effect; inconclusive means small, poorly fitted or top-dose-only effect, or another doubt; inactive means no such curve, though single readings can be large; an effect the other way counts as inactive or inconclusive.

Results for O=C(CN1C(=O)C(=O)N(C2CCCC2)C1=O)Nc1ccc([N+](=O)[O-])cc1 ?
TDP1 cell noCPT: inactive; MCF10A rereplic: inactive; SW480 rerep: inactive; TDP1 cell CPT: inactive; Chronic BCR inh: inactive; IL1B secr inh: inactive

How did NC(=O)c1cccc(-c2cc(Nc3ccc(OC(F)(F)F)cc3)ncn2)c1 do in these assays?
TDP1 cell noCPT: 15µM; MCF10A rereplic: inactive; SW480 rerep: inactive; TDP1 cell CPT: inconclusive; Chronic BCR inh: inconclusive; IL1B secr inh: inactive

Results for CC1CCCCN1S(=O)(=O)c1ccc(C(=O)N2CCOCC2)cc1 (centres undefined) ?
TDP1 cell noCPT: inactive; MCF10A rereplic: inactive; SW480 rerep: inactive; TDP1 cell CPT: inactive; Chronic BCR inh: inactive; IL1B secr inh: inactive

How did COc1ccc(OC)c(C(=O)c2oc3ccccc3c2NC(C)=O)c1 do in these assays?
TDP1 cell noCPT: 16µM; MCF10A rereplic: inactive; SW480 rerep: inactive; TDP1 cell CPT: 23µM; Chronic BCR inh: inactive; IL1B secr inh: inactive

Results for Clc1cc(Br)ccc1NCc1cccnc1 ?
TDP1 cell noCPT: inactive; MCF10A rereplic: inactive; SW480 rerep: inactive; TDP1 cell CPT: inconclusive; Chronic BCR inh: inconclusive; IL1B secr inh: inactive

What do the screens show for `O=C(Cn1c(=O)oc2cc(S(=O)(=O)N3CCCC3)ccc21)NC1CCCCC1`?
TDP1 cell noCPT: inactive; MCF10A rereplic: inactive; SW480 rerep: inactive; TDP1 cell CPT: inactive; Chronic BCR inh: inconclusive; IL1B secr inh: inactive

Results for Cc1ccc(N2CC(NC(=O)c3ccco3)CC2=O)cc1 (centres undefined) ?
TDP1 cell noCPT: inactive; TDP1 cell CPT: inactive; Chronic BCR inh: inconclusive

What do the screens show for `COc1cccc(NC(=O)CN(C)C(=O)c2cc(-c3ccc(C)o3)nc3ccccc23)c1`?
TDP1 cell noCPT: 20.6µM; MCF10A rereplic: inactive; SW480 rerep: inactive; TDP1 cell CPT: inconclusive; Chronic BCR inh: inactive; IL1B secr inh: inactive

What do the screens show for `CCN(CC)c1ccc(C(=O)N/N=C(\C)c2ccc(O)cc2)cc1`?
TDP1 cell noCPT: inconclusive; MCF10A rereplic: 8.2µM; SW480 rerep: inactive; TDP1 cell CPT: inactive; Chronic BCR inh: inactive; IL1B secr inh: inactive

What do the screens show for `CC1CCc2c(C(=O)Nc3nccs3)csc2C1` (centres undefined)?
TDP1 cell noCPT: inconclusive; MCF10A rereplic: inactive; SW480 rerep: inconclusive; TDP1 cell CPT: inconclusive; Chronic BCR inh: inconclusive; IL1B secr inh: inactive

What do the screens show for `C#CCOc1ccccc1CNC1CCN(Cc2ccccc2)CC1`?
TDP1 cell noCPT: 21µM; MCF10A rereplic: inactive; SW480 rerep: inactive; TDP1 cell CPT: inconclusive; Chronic BCR inh: inactive; IL1B secr inh: inactive

What do the screens show for `Cc1cccc(NC(=O)c2ccc(C)c(S(=O)(=O)N3CCCCC3)c2)n1`?
TDP1 cell noCPT: inconclusive; MCF10A rereplic: inactive; SW480 rerep: inactive; TDP1 cell CPT: inconclusive; Chronic BCR inh: inactive; IL1B secr inh: inactive

Results for O=C(NCCc1csc(-c2cccnc2)n1)c1ccc(Cl)cc1 ?
TDP1 cell noCPT: inconclusive; MCF10A rereplic: 12µM; SW480 rerep: inconclusive; TDP1 cell CPT: inactive; Chronic BCR inh: inactive; IL1B secr inh: inactive

What do the screens show for `CC(=O)c1cc2c(cc1N/C(=N/S(=O)(=O)c1ccc(C)cc1)c1ccc(F)cc1)OCO2`?
TDP1 cell noCPT: inactive; TDP1 cell CPT: inactive; Chronic BCR inh: inactive

How did CC1CCCCN1S(=O)(=O)c1ccc(N(C(=O)c2cnccn2)C(C(=O)NC2CCCCC2)c2cccs2)cc1 (centres undefined) do in these assays?
TDP1 cell noCPT: inconclusive; MCF10A rereplic: inactive; SW480 rerep: inactive; TDP1 cell CPT: inconclusive; Chronic BCR inh: inconclusive; IL1B secr inh: -63.5

What do the screens show for `C[C@@H]1CCCCO[C@H](CN(C)C)[C@H](C)CN([C@@H](C)CO)C(=O)c2cc(NC(=O)Nc3ccc(C(F)(F)F)cc3)ccc2O1`?
TDP1 cell noCPT: inactive; TDP1 cell CPT: inconclusive; IL1B secr inh: inactive

Results for Cc1nc2cc(C(F)(F)F)ccc2n1CCNc1nc(-c2ccc(F)cc2)cs1 ?
TDP1 cell noCPT: inconclusive; MCF10A rereplic: inactive; SW480 rerep: inconclusive; TDP1 cell CPT: inconclusive; Chronic BCR inh: inactive; IL1B secr inh: inactive

Results for Cc1ccc(S(=O)(=O)N2[C@@H](c3cccc(Cl)c3)C(C(=O)OC(C)(C)C)=CC[C@H]2c2ccc(C(C)C)cc2)cc1 ?
TDP1 cell noCPT: 15µM; TDP1 cell CPT: inconclusive; IL1B secr inh: inactive

Results for Cc1ccc(N(C(=O)c2sc(C)nc2C)C(C(=O)NCc2ccco2)c2ccccc2)cc1 (centres undefined) ?
TDP1 cell noCPT: inconclusive; MCF10A rereplic: inactive; SW480 rerep: inactive; TDP1 cell CPT: inconclusive; Chronic BCR inh: inactive; IL1B secr inh: -54

Results for CCOc1cc(N2CCOCC2)c(OCC)cc1NC(=O)COC(=O)CCOc1cc(C)ccc1C ?
TDP1 cell noCPT: 23µM; MCF10A rereplic: inconclusive; SW480 rerep: inactive; TDP1 cell CPT: inconclusive; Chronic BCR inh: inconclusive; IL1B secr inh: -86

How did Cc1ccc(-c2csc(NCCn3c(-c4ccncc4)nc4ccccc43)n2)cc1 do in these assays?
TDP1 cell noCPT: 23µM; MCF10A rereplic: inactive; SW480 rerep: inactive; TDP1 cell CPT: inconclusive; Chronic BCR inh: inconclusive; IL1B secr inh: inactive

What do the screens show for `CCOc1ccc(/C=C/c2ccc3ccccc3n2)cc1OCC`?
TDP1 cell noCPT: 2.5µM; TDP1 cell CPT: 2.8µM

How did Cc1cn(CC(=O)NCC2CCCO2)c(=O)[nH]c1=O (centres undefined) do in these assays?
TDP1 cell noCPT: inactive; MCF10A rereplic: inactive; SW480 rerep: inactive; TDP1 cell CPT: inactive; IL1B secr inh: inactive

How did Oc1ccc(C=Nc2ccc(N3CCOCC3)cc2)c(O)c1 do in these assays?
TDP1 cell noCPT: inactive; MCF10A rereplic: inconclusive; SW480 rerep: inconclusive; TDP1 cell CPT: inactive; Chronic BCR inh: inactive; IL1B secr inh: inactive

How did COc1cc(CCCN2CCNC[C@@H]2c2ccccc2)cc(OC)c1OC do in these assays?
TDP1 cell noCPT: inactive; MCF10A rereplic: inconclusive; SW480 rerep: inactive; TDP1 cell CPT: inactive; Chronic BCR inh: inactive; IL1B secr inh: inactive

How did COc1ccc(/C=C2\N=C(C)N(c3ccc4ccccc4c3)C2=O)cc1OC do in these assays?
TDP1 cell noCPT: 5.8µM; MCF10A rereplic: inconclusive; SW480 rerep: inconclusive; TDP1 cell CPT: inconclusive; Chronic BCR inh: inactive; IL1B secr inh: inactive

How did CCc1c(C2(O)CCCCC2)[nH]c2ccc(C(F)(F)F)cc12 do in these assays?
TDP1 cell noCPT: inconclusive; MCF10A rereplic: inconclusive; SW480 rerep: inactive; TDP1 cell CPT: 18.4µM; Chronic BCR inh: inconclusive; IL1B secr inh: -51.7
